In PubChem BioAssay (EPA / NIEHS):
Where “and” joins values, the source holds several entries; their conditions need not be identical. Equal entries are not always repeated. Inconclusive results are not listed. A structure can be active in one record and inactive in another. Calls of active or inactive are those of the source. How the source made its calls: active means hit-call score of the fitted dose curve at least 0.9, where 1 is the maximum; inconclusive means response in the unintended direction; inactive means score below 0.9.

Legend:
[1] = molecular target: Cellular tumor antigen p53 (Homo sapiens) (UniProt P04637); assay: TOX21_p53_BLA_p3_ratio: Tox21 HCT-116 p53 Agonism Beta-lactamase Assay, Ratio, Phase 3 (AID 2283596)
Outline: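 HCT116 p53-bla cells (4000/well) given compound in DMSO (217-fold dilution) after 5 h, incubated 16 h at 37C. CCF4-AM substrate 2 h at room temperature; 460/530 nm emission ratio, gain fitted against DMSO.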

[2] = TOX21_p53_BLA_p4_viability: Viability Assessment in the Tox21 HCT-116 p53 Agonism Beta-lactamase Assay, Phase 4 (AID 2283597);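 further: hits lower the luminescence signal meaning cytotoxicity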
Outline: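 We seeded HCT116 p53 reporter cells at 4000/well and waited 5 h. We then added compounds in DMSO at a 217-fold dilution and incubated for 16 h. Viability was read as CellTiter-Glo luminescence after 30 min at RT.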

[3] = molecular target: Cellular tumor antigen p53 (Homo sapiens) (UniProt P04637); assay: TOX21_p53_BLA_p5_ratio: Tox21 HCT-116 p53 Agonism Beta-lactamase Assay, Ratio, Phase 5 (AID 2283599)
Outline: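 HCT-116 p53-bla cells (4000/well) plated 5 h, dosed with compound (217-fold DMSO dilution) for 16 h at 37 C; CCF4-AM substrate 2 h at room temperature. Activity is the 460/530 nm emission ratio (405 nm excitation), fitted in gain-of-signal direction versus DMSO.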

[4] = TOX21_p53_BLA_p5_viability: Viability Assessment in the Tox21 HCT-116 p53 Agonism Beta-lactamase Assay, Phase 5 (AID 2283600)
Outline: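 Compounds, pinned from DMSO at 217-fold dilution, were left on the cells for 16 h. The viability endpoint was ATP content measured by CellTiter-Glo luminescence, where falling signal reflects cytotoxicity.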

[5] = molecular target: Cellular tumor antigen p53 (Homo sapiens) (UniProt P04637); assay: TOX21_p53_BLA_p4_ratio: Tox21 HCT-116 p53 Agonism Beta-lactamase Assay, Ratio, Phase 4 (AID 2283601)
Outline: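 HCT-116 p53 beta-lactamase reporter cells (4000/well) preincubated 5 h, then compound (217-fold dilution of DMSO stock) for 16 h at 37C. CCF4-AM substrate added 2 h at room temperature; 460/530 nm emission ratio fitted upward versus DMSO.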

[6] = Tanguay_ZF_120hpf_MORT_legacy: (Legacy) Oregon State University Tanguay Lab 120 Hour Post-fertilization zebrafish Assay for Mortality (AID 2283633);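 on AC50: fitted as increase in binary mortality versus DMSO negative control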
Outline: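 Brightfield scoring of embryo death (binary) at 24 and 120 hpf; static exposure 6–120 hpf, 28C, sealed and foil-covered. Pronase-dechorionated 5D wild-type larvae, single embryo per well. DMSO 0.64% v/v; trimethyltin chloride 5uM positive control.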

[7] = Tanguay_ZF_120hpf_YSE_legacy: (Legacy) Oregon State University Tanguay Lab 120 Hour Post-fertilization zebrafish Assay for Yolk Sac Edema (AID 2283634);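 on AC50: actives raise the incidence of yolk sac edema above the DMSO baseline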
Outline: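 Binary brightfield scoring of yolk sac edema at 120 hpf; DMSO baseline, gain-of-signal fitting. Dechorionated 5D larvae, one per well, static exposure 6–120 hpf, 28C, 0.64% DMSO. Dead embryos not scored.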

[8] = Tanguay_ZF_120hpf_AXIS_legacy: (Legacy) Oregon State University Tanguay Lab 120 Hour Post-fertilization zebrafish Assay for Body Axis Malformation (AID 2283635);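 on AC50: potency for an increased fraction of larvae scored with body axis malformation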
Outline: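 Embryos: 5D wild-type, pronase-dechorionated 4 hpf; static exposure 6–120 hpf, 28C, sealed, dark, 1 embryo/well, 0.64% DMSO. 120 hpf axis malformation scored present/absent; dead embryos excluded. Analysed as gain of signal vs DMSO.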

[9] = Tanguay_ZF_120hpf_EYE_legacy: (Legacy) Oregon State University Tanguay Lab 120 Hour Post-fertilization zebrafish Assay for Eye Malformation (AID 2283636);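 further: binary presence or absence of eye malformation scored by brightfield in 120 hpf larvae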
Outline: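 Dechorionated Tropical 5D zebrafish embryos, one per well from 6 hpf, static exposure to 120 hpf at 28C, 0.64% DMSO. Eye malformation scored present/absent by brightfield; dead embryos not scored.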

[10] = Tanguay_ZF_120hpf_SNOU_legacy: (Legacy) Oregon State University Tanguay Lab 120 Hour Post-fertilization zebrafish Assay for Snout Malformation (AID 2283637)
Outline: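 Dechorionated tropical 5D wild-type zebrafish embryos exposed statically from 6 to 120 hpf at 28C, one per well, in 0.64% DMSO. Snout malformation scored as present/absent by brightfield at 120 hpf; dead embryos not scored.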

Measured: AC50

Chain of Cellular tumor antigen p53 (Homo sapiens) (P04637 whole entry, looked up): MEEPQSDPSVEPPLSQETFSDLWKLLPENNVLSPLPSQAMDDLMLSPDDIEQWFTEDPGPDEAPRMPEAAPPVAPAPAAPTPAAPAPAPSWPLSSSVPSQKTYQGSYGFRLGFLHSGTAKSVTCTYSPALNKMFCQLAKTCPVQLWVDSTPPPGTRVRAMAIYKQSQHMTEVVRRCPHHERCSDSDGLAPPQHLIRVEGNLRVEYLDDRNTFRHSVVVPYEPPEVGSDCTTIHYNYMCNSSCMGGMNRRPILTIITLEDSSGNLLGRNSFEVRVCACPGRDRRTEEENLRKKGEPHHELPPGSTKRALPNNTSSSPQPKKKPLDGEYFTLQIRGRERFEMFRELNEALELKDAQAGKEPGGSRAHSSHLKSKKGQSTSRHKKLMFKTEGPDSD

CC(O)CCO (centres undefined)
inactive: [1] | [2] | [3] | [4] | [5] | [6] | [7] | [8] | [9] | [10]

Clc1ccc(C(c2ccc(Cl)cc2)C(Cl)(Cl)Cl)cc1
inactive: [1] | [2] | [3] | [4] | [5] | [6] | [7] | [8]
active: [2] 30.7 µM | [3] 82.5 µM and 43.3 µM | [4] 68.3 µM and 31.9 µM

CN(C)[C@@H]1C(=O)C(C(N)=O)=C(O)[C@@]2(O)C(=O)C3=C(O)c4c(O)cccc4[C@@](C)(O)[C@H]3C[C@@H]12
inactive: [1] | [2] | [3] | [4] | [5] | [6] | [7] | [8] | [9]

CCN(CC)CCO
inactive: [1] | [2] | [3] | [4] | [5] | [6] | [7] | [8] | [9]

COP(=S)(OC)SCN1C(=O)c2ccccc2C1=O
inactive: [1] | [2] | [3] | [4] | [5] | [6] | [7] | [8] | [9]

Nc1ccc([N+](=O)[O-])cc1
inactive: [1] | [2] | [3] | [4] | [5] | [6] | [7] | [8] | [9]

CCN(CC)N=O
inactive: [1] | [2] | [3] | [4] | [5] | [6] | [7] | [8] | [9]

CCC(C)c1ccc(O)cc1 (centres undefined)
inactive: [1] | [2] | [3] | [4] | [5] | [6] | [7] | [8] | [9]

O=P(OCCCl)(OCCCl)OCCCl
inactive: [1] | [2] | [3] | [4] | [5] | [6] | [7] | [8] | [9]

CC(C)(C)C(O)(CCc1ccc(Cl)cc1)Cn1cncn1 (centres undefined)
inactive: [1] | [2] | [3] | [4] | [5] | [6] | [7] | [8] | [9]

c1ccc2c(c1)oc1ccccc12
inactive: [1] | [2] | [3] | [4] | [5] | [6] | [7] | [8] | [9]

OCCCBr
inactive: [1] | [2] | [3] | [4] | [5] | [6] | [7] | [8] | [9]

Cc1cc(N=Nc2ccccc2C)ccc1N
active: [2] 46.1 µM | [3] 73.3 µM and 76.2 µM | [5] 74.4 µM
inactive: [1] | [2] | [4] | [5] | [6] | [7] | [8] | [9] | [10]

Nc1ccc(Cl)cc1N
active: [3] 74.7 µM | [6] 25.3 µM
inactive: [1] | [2] | [3] | [4] | [5] | [7] | [8] | [9] | [10]

CN(C)c1ccc(C(=O)c2ccc(N(C)C)cc2)cc1
inactive: [2] | [4]
active: [1] 826 nM and 1.65 µM | [3] 690 nM and 351 nM | [5] 907 nM and 463 nM | [6] 9.64 µM | [7] 25.4 µM | [8] 25.2 µM | [9] 8.23 µM

Cc1cccc(N)c1N
active: [2] 26.8 µM | [7] 10.6 µM | [8] 27.8 µM
inactive: [1] | [2] | [3] | [4] | [5] | [6] | [9] | [10]

CCCCCCCCn1sccc1=O
inactive: [1] | [2] | [3] | [4] | [8] | [9]
active: [1] 55.1 µM | [2] 15.4 µM | [5] 23.7 µM and 46.2 µM | [6] 2.96 µM

ClC1=C(Cl)C2(Cl)C3C(Cl)C=CC3C1(Cl)C2(Cl)Cl (centres undefined)
active: [2] 45.8 µM | [4] 75 µM
inactive: [1] | [2] | [3] | [4] | [5] | [6] | [7] | [8] | [9]

Oc1ccc2ccc3cccc4ccc1c2c34
active: [6] 35.6 µM | [7] 13.7 µM | [8] 13.1 µM | [9] 44.9 µM
inactive: [1] | [2] | [3] | [4] | [5]

C1=Cc2cccc3cccc1c23
inactive: [1] | [2] | [3] | [4] | [5] | [6] | [7] | [8] | [9]

O=C1CCCO1
inactive: [1] | [2] | [3] | [4] | [5] | [6] | [7] | [8] | [9]

Cc1ccc(N)c(N)c1
inactive: [1] | [2] | [3] | [4] | [5] | [6] | [7] | [8] | [9]

O=[N+]([O-])c1ccc(Oc2ccc(Cl)cc2Cl)cc1
inactive: [1] | [2] | [3] | [4] | [5] | [6] | [7] | [8] | [9]

CC(C)(C)OOC(=O)c1ccccc1
inactive: [1] | [2] | [3] | [4] | [5] | [6] | [7] | [8] | [9]

Cc1ccc(N=C=O)cc1N=C=O
inactive: [1] | [2] | [3] | [4] | [5] | [6] | [7] | [8] | [9]

CCC[CH2][Sn]([Cl])([CH2]CCC)[CH2]CCC
active: [1] 25.6 µM and 28.6 µM | [2] 917 nM and 983 nM | [3] 36.5 µM and 31.8 µM | [4] 1.52 µM | [5] 27.7 µM and 25.6 µM | [6] 0.282 µM
inactive: [7] | [8] | [9] | [10]

Clc1ccc(C(c2ccc(Cl)cc2)C(Cl)Cl)cc1
inactive: [1] | [6] | [7] | [8] | [9]
active: [1] 48.4 µM | [2] 63.4 µM and 46.7 µM | [3] 89.8 µM and 85.4 µM | [4] 81.2 µM and 73.1 µM | [5] 78.4 µM and 79.1 µM

CCCCOC(=O)c1ccccc1C(=O)OCc1ccccc1
inactive: [1] | [2] | [3] | [4] | [5] | [6] | [7] | [8] | [9] | [10]

CCC12COCN1COC2
inactive: [1] | [2] | [3] | [4] | [5] | [6] | [7] | [8] | [9] | [10]

CO[C@@H]1[C@H](OC(=O)NC(=O)CCl)CC[C@]2(CO2)[C@H]1[C@@]1(C)O[C@@H]1CC=C(C)C
active: [7] 0.0035 µM | [10] 239 nM
inactive: [1] | [2] | [3] | [6] | [8] | [9]

N#CC(Br)(Br)C(N)=O
active: [2] 70.2 µM
inactive: [1] | [4] | [5] | [6] | [7] | [8] | [9]

Nc1ccc(N=Nc2ccccc2)cc1
inactive: [1] | [2] | [3] | [4] | [5] | [6] | [7] | [8] | [9] | [10]

ClC1=C(Cl)[C@]2(Cl)[C@H]3[C@H]([C@@H]4C=C[C@H]3C4)[C@@]1(Cl)C2(Cl)Cl
inactive: [1] | [3] | [4] | [5] | [6] | [7] | [8]

CN(C)c1ccccc1
inactive: [1] | [2] | [3] | [4] | [5] | [6] | [7] | [8] | [9] | [10]

Cc1ccc(N)cc1
inactive: [1] | [2] | [3] | [4] | [5] | [6] | [7] | [9]
